This is a sample that favours compounds with a hit; in the whole collection about 2.7% have one here.
MITF act = activators of MITF-driven TRPM1 promoter activity in SK-MEL-5 cells; actives 0.75% (n = 300,000); activation, % at 12.5 µM; SK-MEL-5 TRPM1-promoter luciferase, 24 h; % of positive control, neutral wells = 0;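 active = mean activation of at least 80% with every replicate also reaching 80%; inconclusive = mean reaches 80% but some replicate falls short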;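 also: 0% = neutral control wells and 100% = parthenolide positive control wells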
HIV Env fusion = blocks HIV Env-driven cell-cell fusion; HeLa-JRFL Env/CEM21 cell fusion, luciferase; inhibition, % at 12.3 µM; actives 1.1% (n = 360,000); AID 651610;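 active = mean replicate inhibition score of at least 50 and every replicate individually at or above 50; inconclusive = only one of the two criteria met; inactive = mean below 50 and not all replicates reaching 50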;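 also: 0% = plate neutral controls and 100% = maraviroc near 300 nM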
GSIS activator = GLuc luminescence reporter in INS-1E cells, primary screen for activators of glucose-dependent secretion of insulin. INS-1E GLuc reporter insulin secretion, 2-3 h. activation, % at 16.6 µM. actives 0.61% (n = 370,000);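 active = lowest replicate activation of at least 40%, so every replicate reaches that level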;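 also: 0% = median of neutral control wells and 100% = median of IBMX positive control wells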
Wnt act = activates Wnt/beta-catenin signaling in a reporter cell assay | activator, plate reader | activation, % at 9.35 µM | actives 1.2% (n = 300,000); in the data active = activation above about 30%, passing the limit was not always enough; inconclusive = no clear call, values can overlap the other calls;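 also: 0% = neutral control wells and 100% = positive control wells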
CFTR F508del cor = correctors of CFTR F508del function in bronchial epithelial cells; CFBE cells, YFP halide quenching; stimulated with forskolin plus potentiator P3; % fluorescence drop versus neutral controls; activity (quench increase), % at 7.58 µM; actives 0.36% (n = 350,000);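 active = mean added fluorescence quench of at least 8% versus neutral control, with both replicates also reaching 8%; inconclusive = only one of the mean or replicate conditions met; inactive = mean below 8% and not both replicates reaching 8%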;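 also: cells transiently co-express mutant CFTR-F508del with the halide-sensitive YFP; corrector assay measuring rescue of mutant channel to the surface after 24 h compound exposure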
Numbers without * were called inactive; i = inactive; ? = inconclusive; . = no result shown; [ ] = another dose, or the depositor's remark.

SMILES	MITF act	HIV Env fusion	GSIS activator	Wnt act	CFTR F508del cor
O=C(Cn1cc(C(=O)c2cccs2)c2ccccc21)NCc1ccc2c(c1)OCO2	.	57*	8	-1	3
COc1ccc(C(=O)CSc2nnc(-c3ccc(C)cc3)o2)cc1	.	-16	.	.	.
C[C@@H]1CCCCO[C@@H](CN(C)C(=O)c2ccncc2)[C@H](C)CN([C@@H](C)CO)C(=O)c2cc(NS(=O)(=O)c3ccc(F)cc3)ccc2O1	.	1[16.7 µM]	2	.	3
C[C@H](CO)N1C[C@H](C)[C@H](CN(C)C(=O)Nc2ccc3c(c2)OCO3)Oc2c(NC(=O)c3cnccn3)cccc2C1=O	.	.	3	.	-2
C=CCn1c2ccccc2c(=O)c2cc(C#Cc3ccccn3)ccc21	124*	-59	20	26	4
Cc1ccc(/C=C2/SC(=S)N(CCCC(=O)Nc3ccc(O)cc3)C2=O)cc1	-43	55*	3	6	-1
O=C(O)c1ccc(/C=N/Nc2cccc(C(F)(F)F)c2)cc1	111*	-18	-19	11	-3
O=C(Cc1ccccn1)c1ccc(Cl)cc1	104*	-35	15	20	0
O=C(Nc1ccc(F)cc1F)c1csc(-c2ccncc2)n1	3	-4	-12	21	1
COc1ccc(S(=O)(=O)N[C@H]2CC[C@@H](CC(=O)N3CCN(c4ccccc4)CC3)O[C@H]2CO)cc1	.	6[16.7 µM]	-3	.	1
O=C(NCC[C@H]1CC[C@@H](NS(=O)(=O)c2ccc(Oc3ccccc3)cc2)[C@H](CO)O1)C1CC1	.	1[16.7 µM]	2	.	2
COC(=O)CNC(c1ccccc1)c1cc(Br)ccc1NC(=O)OCc1ccccc1 (stereo unspecified)	-7	.	.	.	.
COc1ccc(-c2cc3ccc(F)cc3cn2)cc1	55	i	-3	?	0
COc1ccc(C(=O)COc2ccccc2C#N)cc1	.	-28	.	46*	3
C/C=C/c1ccc2c(c1)O[C@H](CN(C)C(=O)C1CCC1)[C@@H](C)CN([C@H](C)CO)S2(=O)=O	.	10[16.7 µM]	-2	.	-2
CCN=C1NC(c2ccc(C(F)(F)F)cc2)C(C(=O)OC)=C(C)N1Cc1cccc(C(F)(F)F)c1 (stereo unspecified)	.	-44	41*	-11	4
COc1ccc2c3c([nH]c2c1)[C@H](CO)N(S(C)(=O)=O)CC31CN(C(=O)Nc2ccccc2)C1	.	.	-3	.	5
COC(=O)C1=C(C)N(Cc2cccc(C(F)(F)F)c2)C(=NCc2ccc(OC)cc2)NC1c1ccc(F)cc1 (stereo unspecified)	.	2	285*	-21	1
COCC(=O)N1[C@@H](C#N)[C@@H](c2ccc(C3=CCCCC3)cc2)[C@@H]1CO	.	-8[16.7 µM]	5	.	-3
C[C@@H]1CN([C@H](C)CO)C(=O)c2cc(N(C)C)ccc2O[C@@H]1CN(C)Cc1ccc(C(=O)Nc2ccccc2N)cc1	.	-5[16.7 µM]	.	.	9.2*
CO[C@@H]1CN(C)C(=O)c2ccc(NS(=O)(=O)c3ccccc3C)cc2OC[C@@H](C)NC[C@H]1C	.	.	-1	.	1
CCCC(=O)Nc1ccc2c(c1)C(=O)N(C)[C@H]1CC[C@H](CC(=O)NCC3CCCCC3)O[C@@H]1CO2	.	-6[16.7 µM]	-3	.	-1
O=[N+]([O-])c1ccccc1-c1nc(-c2ccc(Br)o2)no1	40	-120	6	47*	.
CC1(C)C2CCC(C2)C1(C)NC(=O)CNCC1CCCCC1 (stereo unspecified)	12	61*	-17	-10	.
CN(Cc1ccccc1)c1ncnc2c1cnn2-c1ccccc1	85*	.	-5	26	-2
SMILES	MITF act	HIV Env fusion	GSIS activator	Wnt act	CFTR F508del cor
Cc1noc(C)c1S(=O)(=O)N(C)C[C@@H]1Oc2ccc(NS(=O)(=O)c3ccc(Cl)cc3)cc2CC(=O)N([C@H](C)CO)C[C@H]1C	.	-43[16.7 µM]	4	.	5
COc1ccc(NC(=O)Nc2ccc3c(c2)C(=O)N([C@@H](C)CO)C[C@H](C)[C@H](CN(C)C(=O)CCCN(C)C)OCCCC[C@H](C)O3)cc1	.	47[16.7 µM]	21	.	0
CCOc1cc(/C=C(\CC(=O)O)c2nc3ccccc3s2)ccc1OC	-10	-13	51*	-1	-1
O=c1ccc2c([nH]1)CCCCCCCCCC2	-4	56*	7	-1	1
Fc1ccccc1CSc1nnc(-c2cccs2)o1	106*	.	11	42*	0
C[C@H]1CN([C@@H](C)CO)C(=O)c2cccc(NC(=O)NC3CCCCC3)c2O[C@H]1CN(C)Cc1ccc2c(c1)OCO2	.	4[16.7 µM]	-16	.	0
C[C@H](CO)N1C[C@H](C)[C@H](CN(C)CC2CCCCC2)Oc2cc(C3=CCCC3)ccc2S1(=O)=O	.	1[16.7 µM]	1	.	-1
CC(C)NC(=O)NCC[C@H]1CC[C@@H](NC(=O)CN(C)C)[C@@H](CO)O1	.	0[16.7 µM]	4	.	0
COc1cccc2oc3ccc(C#Cc4ccccn4)cc3c(=O)c12	45	-141	8	40*	-1
COc1ccc(NC(=O)N(C)C[C@@H]2OCCCC[C@@H](C)Oc3ccc(NC(=O)Nc4ccccc4)cc3C(=O)N([C@H](C)CO)C[C@@H]2C)cc1	.	1[16.7 µM]	-2	.	0
CCOC(=O)c1c(C)n(C)c2cc(Br)c(O)c(O)c12	?	-19	23	-2	3
COc1ccc(NC(=O)Nc2ccc3c(c2)C(=O)N([C@H](C)CO)C[C@@H](C)[C@H](CN(C)Cc2ccc(C(F)(F)F)cc2)OCCCC[C@H](C)O3)cc1	.	35[16.7 µM]	-30	.	14*
Cn1c(SCC(=O)N2CCN(c3cccc(Cl)c3)CC2)nnc1-c1ccncc1	-1	98*	.	-5	.
O=C(Nc1ccccc1NC(=O)c1csnn1)c1csnn1	.	8	13	-1	-1
O=C(O)c1ccc(-n2nnnc2SCc2ccccc2F)cc1	-2	-19	61*	1	1
Cc1ccc(-c2ccc([C@H]3[C@H](CO)N4C(=O)CN(C(=O)Nc5cccc(F)c5)C[C@@H]34)cc2)cc1	.	.	-14	.	2
CN(CCc1ccccc1)C(c1ccnc2ccccc12)c1nnnn1-c1ccc2c(c1)OCCO2 (stereo unspecified)	.	60*	-17	-2	2
CCCCN1CC(=O)N2[C@H]3c4ccccc4OC[C@@H]3[C@H](c3ccccc3)[C@]2(C)C1=O	-5	83*	-14	-9	2
c1ccc(CSc2nc3ccccc3[nH]2)cc1	111*	-263	-6	68*	-2
c1ccc(-c2nnc(-c3ccccn3)nn2)nc1	36	-33	4	36*	-1
Cc1ccc(-c2ccc3c(c2)O[C@@H](CN(C)Cc2cncnc2)[C@@H](C)CN([C@@H](C)CO)S3(=O)=O)cc1	.	6[16.7 µM]	11	.	0
CN(C)c1ccc(N=Nc2cccc(F)c2)cc1	49	-102	5	52*	0
C[C@@H]1CCCCO[C@H](CN(C)Cc2ccc(C(F)(F)F)cc2)[C@@H](C)CN([C@@H](C)CO)C(=O)c2cc(NC(=O)Cc3ccccc3)ccc2O1	.	42[16.7 µM]	-16	.	4
O=C(C[C@@H]1C[C@H]2c3cc(NC(=O)Cc4ccncc4)ccc3O[C@H]2[C@@H](CO)O1)NCC1CC1	.	24[16.7 µM]	11	.	-1
CSc1ccc(/C=N/N(C)S(=O)(=O)c2ccc(C)cc2)cc1	-8	25	121*	0	-3

Source: PubChem BioAssay (Broad Institute)
